Values without a mark were called inactive. Results filed as inconclusive are left out. Active and inactive are the calls of the source. Unless noted, calls follow the shape of the full dose curve.

Data on seven compounds can be found in PubChem BioAssay (Tox21).

The nature of experiment [1]: Nuclear factor erythroid 2-related factor 2/antioxidant responsive element (Nrf2/ARE) small molecule agonists: qHTS cell viability counter screen in human keratinocytes (AID 1919968; active = well fitted curve in the direction sought with a large enough effect in the repeat runs; an effect the other way counts as inactive or inconclusive; also: nearly all actives have a fitted effect of over 55% in size). The method, boiled down:
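Parallel cytotoxicity read: KeratinoSens HaCaT cells, compound treatment 23 h, viability by CellTiter-Fluor fluorescence 1 h post-reagent.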
For orientation: Quantitative high-throughput screening tests each substance at several concentrations.

Experiment [2] can be described thus: Nuclear factor erythroid 2-related factor 2/antioxidant responsive element (Nrf2/ARE) small molecule agonists: luciferase reporter gene qHTS assay in human keratinocytes (AID 1919969). Also: nearly all actives have a fitted effect of over 35% in size. Also: potency is read from the fitted curve at half-maximal effect. In general terms: A reporter such as luciferase makes a cellular process visible.
Experiment [3] deals with Gonadotropin-releasing hormone receptor (Homo sapiens) (UniProt P30968). Nature of the experiment: Human gonadotropin-releasing hormone receptor (GnRHR) small molecule agonists, calcium flux assay in GnRHR-HEK293 cells (AID 1920063). Also: nearly all actives have a fitted effect of over 35% in size. The method, boiled down: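 Calcium flux, agonist mode, human GnRHR stably integrated in HEK293; dye 1 h at 37 C before compound; Ex/Em=480/540 kinetic read, 3 min; 15 concentrations, triplicate.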
Chain of Gonadotropin-releasing hormone receptor (Homo sapiens) (P30968 whole entry, looked up): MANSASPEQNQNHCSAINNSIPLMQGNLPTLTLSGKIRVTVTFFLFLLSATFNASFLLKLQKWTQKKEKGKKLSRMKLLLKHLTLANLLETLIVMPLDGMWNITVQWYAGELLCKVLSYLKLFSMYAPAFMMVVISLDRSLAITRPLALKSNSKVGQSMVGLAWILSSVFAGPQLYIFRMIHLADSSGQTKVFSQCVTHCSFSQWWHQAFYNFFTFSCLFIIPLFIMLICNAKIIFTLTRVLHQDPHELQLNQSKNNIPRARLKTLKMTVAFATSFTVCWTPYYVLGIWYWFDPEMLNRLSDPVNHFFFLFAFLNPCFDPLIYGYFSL

The target of experiment [4] is KiSS-1 receptor (Homo sapiens) (UniProt Q969F8). The experiment is described as follows: Human kisspeptin (KISS1R) small molecule agonists, calcium flux assay in KISS1R-HEK293 cells (AID 1920064; active = well fitted curve in the direction sought with a large enough effect in the repeat runs; an effect the other way counts as inactive or inconclusive). The method, boiled down: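 Triplicate 15-concentration series were applied to dye-loaded human KISS1R HEK293 cells, and agonist-evoked calcium fluorescence was captured for 3 min.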
Chain of KiSS-1 receptor (Homo sapiens) (Q969F8 whole entry, looked up): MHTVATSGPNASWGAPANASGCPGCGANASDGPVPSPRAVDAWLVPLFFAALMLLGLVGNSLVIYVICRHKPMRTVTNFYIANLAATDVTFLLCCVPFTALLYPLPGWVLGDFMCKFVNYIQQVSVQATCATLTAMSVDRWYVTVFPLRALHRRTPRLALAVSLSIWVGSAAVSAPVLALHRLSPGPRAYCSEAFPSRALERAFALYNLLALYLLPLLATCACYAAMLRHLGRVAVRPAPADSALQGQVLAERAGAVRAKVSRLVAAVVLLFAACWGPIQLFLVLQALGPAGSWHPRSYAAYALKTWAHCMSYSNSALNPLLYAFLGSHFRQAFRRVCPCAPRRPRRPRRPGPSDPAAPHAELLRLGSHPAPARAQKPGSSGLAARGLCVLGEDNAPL

The nature of experiment [5]: G protein-coupled receptor (GPCR) small molecule agonists, calcium flux assay: HEK293 wild type cell line counter screen (AID 1920065). The method, boiled down:
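Non-specific calcium responders were flagged by adding DMSO-dissolved compounds to dye-loaded cells and reading 480/540 nm fluorescence each second for 3 min; ATP served as positive control.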

A short description of experiment [6]: p53 small molecule agonists, cell-based qHTS assay with human liver microsomes (AID 1963577).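 Also: p53 response element beta-lactamase reporter cells with liver microsomes plus NADPH.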 The method, boiled down:
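Reporter activation was measured by LiveBLAzer fluorescence intensity in p53RE-bla cells, which had been exposed to compounds for 16 h at 37 C alongside 0.5 mg/mL human liver microsomes and 0.5 mg/mL NADPH (final concentrations).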

Experiment [7] in a line: p53 small molecule agonists, cell-based qHTS assay with human liver microsomes: qHTS cell viability counter screen (AID 1963579). Also: nearly all actives have a fitted effect of over 45% in size. The method, boiled down:
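HLM-supplemented (0.5 mg/mL final) and NADPH-supplemented (0.5 mg/mL final) p53RE-bla cultures, 4,000 cells per well, were dosed with compounds in DMSO for 16 h at 37 C; luminescent ATP detection (CellTiter-Glo, 30 min, room temperature) quantified surviving cells.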

Experiment [8] can be described thus: p53 small molecule agonists, cell-based qHTS assay with rat liver microsomes: qHTS cell viability counter screen (AID 1963580). Also: nearly all actives have a fitted effect of over 45% in size. In a few lines: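 After the beta-lactamase ratio was read, CellTiter-Glo was added to the same wells and luminescence measured at 30 min; cells had been treated 16 h at 37 C with compounds, rat liver microsomes and NADPH (0.5 mg/mL final each).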

The target of experiment [9] is 5-hydroxytryptamine receptor 2A (Homo sapiens) (UniProt P28223). The experiment is described as follows: 5-hydroxytryptamine receptor 2A (HTR2A) small molecule antagonists, cell-based qHTS assay (AID 1963586). Also: nearly all actives have a fitted effect of over 45% in size. In a few lines: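 CHO cells stably expressing human HTR2A were plated for 18 h at 37 C, then loaded with calcium dye for 1 h. Compounds were preincubated 5 min at room temperature before DOI (4 nM solution) was added. Kinetic fluorescence was read for 3 min.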
Chain of 5-hydroxytryptamine receptor 2A (Homo sapiens) (P28223 whole entry, looked up): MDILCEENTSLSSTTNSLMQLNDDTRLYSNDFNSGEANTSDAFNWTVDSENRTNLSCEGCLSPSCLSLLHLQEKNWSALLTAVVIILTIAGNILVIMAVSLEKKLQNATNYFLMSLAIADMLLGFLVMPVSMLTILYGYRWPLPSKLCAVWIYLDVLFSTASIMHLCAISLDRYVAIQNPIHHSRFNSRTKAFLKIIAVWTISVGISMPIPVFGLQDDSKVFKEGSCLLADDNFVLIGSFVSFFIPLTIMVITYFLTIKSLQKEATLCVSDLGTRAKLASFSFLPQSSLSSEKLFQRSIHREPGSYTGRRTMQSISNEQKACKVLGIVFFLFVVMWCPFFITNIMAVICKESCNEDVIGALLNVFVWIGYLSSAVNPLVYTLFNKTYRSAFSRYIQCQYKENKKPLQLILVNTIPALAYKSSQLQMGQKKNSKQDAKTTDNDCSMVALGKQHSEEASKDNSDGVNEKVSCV

For experiment [10] the target is unchanged. The experiment is described as follows: 5-hydroxytryptamine receptor 2A (HTR2A) small molecule agonists, cell-based qHTS assay (AID 1963587). Also: nearly all actives have a fitted effect of over 30% in size. In a few lines: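 CHO cells stably expressing human HTR2A, plated 18 h, loaded with calcium dye 1 h at 37 C. Agonist mode: compounds added and intracellular calcium fluorescence recorded kinetically for 2 min at 1 sec intervals.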

Experiment [11] concerns the target Muscarinic acetylcholine receptor M1 (Homo sapiens) (UniProt P11229). Nature of the experiment: Cholinergic receptor muscarinic 1 (CHRM1) small molecule antagonists, cell-based qHTS assay (AID 1963588). Also: nearly all actives have a fitted effect of over 40% in size. The method, boiled down: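 Compounds were tested at 15 concentrations in three independent runs. Dye-loaded CHRM1-CHO cells were exposed 5 min at room temperature before stimulation by acetylcholine added at 50nM. Intracellular calcium was read kinetically on FDSS for 3 min.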

Experiment [12] shares this target. Nature of the experiment: Cholinergic receptor muscarinic 1 (CHRM1) small molecule agonists, cell-based qHTS assay (AID 1963589). Also: nearly all actives have a fitted effect of over 35% in size. The method, boiled down: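 qHTS, 15-point titration, 3 independent runs: compounds pin-transferred onto dye-loaded CHRM1-CHO cells (human M1), calcium fluorescence followed every second to detect agonism.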
The target of experiment [13] is Beta-2 adrenergic receptor (Homo sapiens) (UniProt P07550). The experiment is described as follows: Adrenergic beta2 receptor (ADRB2) small molecule antagonists, cell-based qHTS assay (AID 1963592). Also: series mostly up to about 92 µM; nearly all actives have a fitted effect of over 50% in size. In a few lines: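 Assay format: CHO-ADRB2 cells, 18-20hr seeding at 37C/5% CO2, then compound plus 1nM isoproterenol agonist mix for 0.5hr RT. Homogeneous time-resolved fluorescence cAMP detection after 1hr, expressed as 665/615 nm ratio.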
Chain of Beta-2 adrenergic receptor (Homo sapiens) (P07550 whole entry, looked up): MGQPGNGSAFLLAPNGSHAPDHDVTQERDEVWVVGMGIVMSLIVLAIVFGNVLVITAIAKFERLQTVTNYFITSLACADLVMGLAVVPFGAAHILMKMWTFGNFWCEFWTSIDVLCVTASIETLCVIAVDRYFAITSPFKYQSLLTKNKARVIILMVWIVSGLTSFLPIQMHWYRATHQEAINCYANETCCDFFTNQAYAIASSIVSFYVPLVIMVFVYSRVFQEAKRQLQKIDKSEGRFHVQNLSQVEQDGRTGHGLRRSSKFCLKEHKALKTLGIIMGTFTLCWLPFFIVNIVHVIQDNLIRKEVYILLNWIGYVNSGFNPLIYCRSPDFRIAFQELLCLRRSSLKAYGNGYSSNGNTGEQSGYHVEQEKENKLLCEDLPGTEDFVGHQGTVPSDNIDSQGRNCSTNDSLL

Experiment [14] deals with D(2) dopamine receptor (Homo sapiens) (UniProt P14416). The experiment is described as follows: Dopamine D2 receptor (DRD2) small molecule agonists, cell-based qHTS assay (AID 1963594). Also: nearly all actives have a fitted effect of over 35% in size. The method, boiled down: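 HEK293 cells stably expressing human DRD2, pre-treated with PDE inhibitor Ro20-1724 (0.1 mM final) and compound 10 min at room temperature, then stimulated with NKH477 (200nM […]) for 30 min. cAMP read by HTRF (665/620 nm).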
Chain of D(2) dopamine receptor (Homo sapiens) (P14416 whole entry, looked up): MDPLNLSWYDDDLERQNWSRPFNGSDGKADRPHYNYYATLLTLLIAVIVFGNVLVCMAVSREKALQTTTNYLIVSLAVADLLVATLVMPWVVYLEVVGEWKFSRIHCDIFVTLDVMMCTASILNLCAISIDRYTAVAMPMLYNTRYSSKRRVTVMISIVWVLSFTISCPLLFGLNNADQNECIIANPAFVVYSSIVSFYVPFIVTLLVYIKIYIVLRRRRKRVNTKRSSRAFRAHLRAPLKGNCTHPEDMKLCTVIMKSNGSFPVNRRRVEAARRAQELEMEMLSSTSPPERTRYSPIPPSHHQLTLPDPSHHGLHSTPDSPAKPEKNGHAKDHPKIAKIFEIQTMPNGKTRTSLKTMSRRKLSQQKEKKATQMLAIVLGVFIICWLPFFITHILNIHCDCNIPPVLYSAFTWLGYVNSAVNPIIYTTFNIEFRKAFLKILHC

Experiment [15] shares this target. Nature of the experiment: Dopamine D2 receptor (DRD2) small molecule antagonists, cell-based qHTS assay (AID 1963595; active = well fitted inhibition curve with a large enough effect in the signal ratio in the repeat runs, with a control signal flat; the % refers to the signal ratio). The method, boiled down: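 Cells were plated and grown for 24 h at 37 °C. Ro20-1724 (0.1 mM final) went in first, then compound for 10 min. NKH477 (200 nM) with quinpirole (12 nM) followed for 30 min at RT, then HTRF detection reagents for 1 h.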

The nature of experiment [16]: p53 small molecule agonists, cell-based qHTS assay: qHTS cell viability counter screen (AID 1963581). Also: nearly all actives have a fitted effect of over 45% in size. In a few lines: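 Multiplexed with the reporter read, a CellTiter-Glo step (30 min, room temperature) gauges ATP-based viability of HCT-116 p53RE-bla cells after 16 h compound incubation at 37 C.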
Experiment [17] is described as follows: p53 small molecule agonists, cell-based qHTS assay (AID 1963582; active = well fitted activation curve with a large enough effect in the signal ratio in the repeat runs, not every such curve was filed as active; the % refers to the signal ratio). In a few lines: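 Beta-lactamase reporter cells (p53RE-bla) treated with compounds for 16 h at 37 C; FRET substrate, 2 h, room temperature; fluorescence intensity.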
Experiment [18] in a line: cAMP Responsive Elements (CRE) small molecule agonists, cell-based qHTS assay (AID 1963590). In a few lines: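 Quantitative HTS for CRE agonists: HEK 293T CRE-bla cells, overnight plating, 3 h compound incubation at 37 C/5% CO2, then 2 h room-temperature LiveBLAzer B/G FRET substrate loading.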
A short description of experiment [19]: cAMP Responsive Elements (CRE) small molecule antagonists, cell-based qHTS assay (AID 1963591; active = well fitted inhibition curve with a large enough effect in the signal ratio in the repeat runs, not every such curve was filed as active; the % refers to the signal ratio). In a few lines: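 Fluorescence intensity from cleaved LiveBLAzer B/G substrate (2 h, room temperature) quantified CRE-bla activity in HEK 293T cells exposed 3 h to compound with 0.25 uM final NKH477.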

Chain of Muscarinic acetylcholine receptor M1 (Homo sapiens) (P11229 whole entry, looked up): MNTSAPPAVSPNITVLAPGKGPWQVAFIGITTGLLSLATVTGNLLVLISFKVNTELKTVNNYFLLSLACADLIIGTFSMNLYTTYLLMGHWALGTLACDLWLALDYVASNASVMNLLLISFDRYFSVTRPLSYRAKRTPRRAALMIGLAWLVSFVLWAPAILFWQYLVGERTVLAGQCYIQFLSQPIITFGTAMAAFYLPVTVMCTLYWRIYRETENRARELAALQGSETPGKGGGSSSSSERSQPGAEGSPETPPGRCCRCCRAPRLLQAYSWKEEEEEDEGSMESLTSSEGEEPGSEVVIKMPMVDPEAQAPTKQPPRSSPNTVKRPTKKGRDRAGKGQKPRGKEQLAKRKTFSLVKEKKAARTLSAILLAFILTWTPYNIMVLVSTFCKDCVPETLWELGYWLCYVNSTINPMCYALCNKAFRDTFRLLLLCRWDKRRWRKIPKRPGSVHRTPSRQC

Turning to `CCc1nn(C2CCCCC2)c2cc(C3(C#N)CCC(C(=O)O)CC3)ccc12` (configuration not stated), the Potency entry in [1], in [2], in experiment [3], in experiment [6], in experiment [7] and in [8] was “inactive” throughout. In addition, the Potency entry in experiment [9], in experiment [10], in experiment [11], in [12], in experiment [13] and in experiment [14] was “inactive” each time. Further, the Potency entry in [15] was “inactive”. Further, the result in experiment [4] and in experiment [5] was inactive.

On to `C#Cc1ccc(-c2ccccc2F)cc1`, for which the Potency result in experiment [1], in experiment [2], in [3], in experiment [6], in [7] and in experiment [8] was “inactive” each time. Moreover, the Potency result in experiment [16], in [17], in experiment [10], in [11], in [12] and in experiment [18] was “inactive” throughout. Besides, the Potency entry in experiment [19], in [13], in experiment [14] and in experiment [15] was “inactive” throughout. In addition, the outcome in [4] and in experiment [5] was inactive.

Turning to `CCCCCOc1ccc(C2SC(=O)NC2=O)cc1OCC` (configuration not stated), the Potency result in experiment [1], in [2], in experiment [3], in experiment [6], in [7] and in experiment [8] was “inactive” each time. Besides, the Potency entry in [16], in experiment [9], in experiment [10], in experiment [11], in experiment [12] and in experiment [13] was “inactive” in each case. Besides, the Potency result in experiment [14] and in experiment [15] was “inactive” each time. Also, the result in experiment [4] and in experiment [5] was inactive.

Regarding `O=C(O)CCNC(=O)c1ccccc1`, the Potency entry in experiment [1], in experiment [2], in [3], in [6], in experiment [7] and in experiment [8] was “inactive” each time. In addition, the Potency entry in [16], in [17], in experiment [18], in [19], in experiment [13] and in [14] was “inactive” throughout. Further, in [15], the Potency entry was “inactive”. The outcome in experiment [4] and in [5] was inactive.

With `COc1ccc2c(c1OC)C(=O)O[C@@H]2[C@H]1c2c(cc3c(c2OC)OCO3)CCN1C`, the Potency result in experiment [1], in [2], in [3], in experiment [6], in [7] and in experiment [8] was “inactive” in each case. The Potency entry in experiment [18], in [19], in experiment [13] and in experiment [14] was “inactive” throughout. The result in experiment [4] and in [5] was inactive.

Regarding `CC(=O)N[C@@H](CCC(N)=O)C(=O)O`, the Potency entry in [1], in experiment [2], in [3], in [6], in experiment [7] and in experiment [8] was “inactive” in each case. In addition, the Potency entry in [16], in experiment [17], in experiment [10], in [11], in experiment [12] and in experiment [18] was “inactive” throughout. Also, the Potency result in [19] and in [15] was “inactive” throughout. Besides, the outcome in experiment [4] and in [5] was inactive.

With `C/C=C/C=C/CCCCCCCO`, the Potency entry in [1], in experiment [3], in [6], in experiment [7], in [8] and in [16] was “inactive” each time. The Potency result in experiment [9], in experiment [10], in experiment [11], in experiment [12], in experiment [13] and in [14] was “inactive” each time. In [2], the Potency is 68.6 µM (active). Further, the outcome in experiment [4] and in experiment [5] was inactive.
